Assay results published in ChEMBL document CHEMBL4513216, “Probing the Open Global Health Chemical Diversity Library for Multistage-Active Starting Points for Next-Generation Antimalarials” (ACS Infect Dis, 2020).
In all, about 65,000 compounds went through this assay and about 2,100 (3.2%) showed an effect of 50% or more. The median lay at about -52%. Many of the other results were omitted from the sample, so strong results are more common in it than they were.

System: Plasmodium falciparum
Assay: Screen against P. falciparum Asexual Blood Stage (ABS), at 5uM
Assay type: functional, Dd2
Conditions: tested at 5 uM

Going from `O=C(C1CNCCN1C(=O)CCOc1ccccc1)N1CCOCC1` (stereo not drawn) to `Cc1nc(C2CCCN2C(=O)COc2ccccc2)ncc1C(N)=O` (stereo not drawn), the INHIBITION rises from -116% to -61%.

First: COC(=O)[C@@H]1C[C@H](NC(=O)c2cc(=O)[nH]c3ccc(C)cc23)CN1C
Second: CCC[C@@H]1CN(C(=O)c2cc3ccccc3cc2O)C[C@H]1N(C)C
The INHIBITION of the first is lower: 5.12% for the first, 52.8% for the second.

Going from `CSCC[C@H](N)c1nnc(SCC(=O)Nc2ccc(Br)cc2)o1` to `Cc1nnc(NC(=O)C(C)n2ncc(Br)c2C)s1` (stereo not drawn), the INHIBITION falls from -102% to -120%.

Compared with `Cc1ccccc1C(=O)N1Cc2c(Cn3ccnc3)nn(C)c2C1`, `CCC[C@@H]1CN(C(=O)c2ccccc2-c2ncc[nH]2)C[C@H]1N(C)C` is lower in INHIBITION: -35.3% for the first, -80.9% for the second.

Going from `CS(=O)(=O)N1CC2(CCN(C(=O)c3ccncc3)CC2)c2ccccc21` to `O=C(NC1CCCN(c2ccccc2Cl)C1)c1c[nH]nn1` (stereo not drawn), the INHIBITION falls from -67.5% to -144%.

First: Cc1cc(N2CCC(c3ncc[nH]3)CC2)nc(N)n1
Second: Cc1cc(N2CCC(c3ncc[nH]3)CC2)cc(C)n1
The INHIBITION of the first is higher: -25.6% for the first, -26.7% for the second.

Going from `Cc1cc(N2CCC(c3ncc[nH]3)CC2)c2ccccc2n1` to `CCN1CCC(CC(=O)NCc2nc(C)cc(C)n2)CC1`, the INHIBITION falls from 62.6% to -46.7%.

Going from `NCC(=O)N1CCCC(c2cncc(Nc3ncccn3)n2)C1` (stereo not drawn) to `O=C(c1c[nH]c(=O)[nH]c1=O)N1CCCC(c2cnccn2)C1` (stereo not drawn), the INHIBITION falls from -81.1% to -173%.

Going from `Cc1ccc(CN2CCCC3(COCCN(Cc4c[nH]nn4)C3)C2)s1` (stereo not drawn) to `CC(C)Nc1ncnc2c1CCN(C(=O)N1CCOCC1)CC2`, the INHIBITION falls from 37.3% to -114%.

First: CCC[C@@H]1CN(C(=O)c2conc2-c2ccccc2)C[C@H]1N(C)C
Second: CCC[C@@H]1CN(C(=O)c2ccccc2-c2ccccc2)C[C@H]1N(C)C
The INHIBITION of the first is higher: 52.8% for the first, 22.2% for the second.

Compared with `CCC[C@@H]1CN(C(=O)c2ccccc2C(C)=O)C[C@H]1N(C)C`, `CCC[C@@H]1CN(C(=O)c2cc(-c3cccs3)n(C)n2)C[C@H]1N(C)C` is higher in INHIBITION: -112% for the first, -63% for the second.

First: CCOCC1CN(C2CCCC2)Cc2cnn(CC3CCOCC3)c21 (stereo not drawn)
Second: CC(C)N1CCCN(c2nc(-c3cccnc3)nc3c2cnn3C)CC1
The INHIBITION of the first is lower: -1.53% for the first, 43.8% for the second.

Going from `COc1cccc(CN(C)C(=O)c2ccc(NC(C)=O)s2)c1OC` to `NC(=O)CCNC(=O)NCC1(c2ccccc2Cl)CCC1`, the INHIBITION rises from -83.5% to -18.5%.

First: NC(=O)CCNCc1c(Cl)cccc1N1CCCC1
Second: O=c1oc(-c2cccs2)nn1CC(O)c1ccc2c(c1)CCC2 (stereo not drawn)
The INHIBITION of the first is higher: 66.4% for the first, -20% for the second.
